PubChem BioAssay
The source made the active and inactive calls. Unless noted, how the calls were made is not given here.

How the values were obtained:
[1] = A549 cell viability effects, profiling panel, calcein-AM fluorescence, 48 h, basal (AID 1162); conditions: higher = more signal; further: test concentration not given here
[2] = adipocyte viability effects, profiling panel, cell-based, 3T3-L1 adipocytes, calcein-AM fluorescence, 48 h, basal (AID 1163); conditions: 3T3-L1 adipocytes viability, higher = more signal; further: test concentration not given here
[3] = HepG2 cell viability effects, profiling panel, calcein-AM fluorescence, 48 h, basal (AID 1164); conditions: higher = more signal; further: test concentration not given here
[4] = MM1S cell viability effects, profiling panel, calcein-AM fluorescence, 48 h, basal (AID 1165); conditions: higher = more signal;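 further: viability of MM1S multiple myeloma cells under basal unstimulated conditions; test concentration not given here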
[5] = basal RPMI8226 viability, no added stimulus, profiling panel, cell-based, calcein-AM fluorescence, 48 h, PK04 Diversity Set (AID 1166); conditions: RPMI8226 myeloma viability, higher = more signal;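 further: cells grown under basal conditions without added stimulus; test concentration not given here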
[6] = basal HepG2 mitochondrial membrane potential changes, profiling panel, cell-based, JC-1 fluorescence, 24 h, 100 nL compound (AID 1167); conditions: higher = more signal; further: test concentration not given here
[7] = basal 3T3-L1 adipocyte mitochondrial potential changes, profiling panel, cell-based, JC-1 fluorescence, 3T3-L1 adipocytes, 24 h, 100 nL compound (AID 1168); conditions: JC-1 mitochondrial fluorescence, higher = more signal, called active from +8 up or from −8 down; further: test concentration not given here
[8] = basal RPMI8226 mitochondrial membrane potential changes, profiling panel, cell-based, JC-1 fluorescence, 24 h, 100 nL compound (AID 1169); conditions: RPMI8226 myeloma, JC-1 mitochondrial potential fluorescence, higher = more signal; further: test concentration not given here
[9] = basal MM1S mitochondrial membrane potential changes, profiling panel, cell-based, JC-1 fluorescence, 24 h, 100 nL compound (AID 1170); conditions: higher = more signal; further: test concentration not given here
[10] = A549 lung cancer cell viability effects, profiling panel, resazurin fluorescence, 24 h, PK04 Diversity Set (AID 1171); conditions: higher = more signal, called active from +8 up or from −8 down; further: test concentration not given here
[11] = HepG2 liver cancer cell viability effects, profiling panel, resazurin fluorescence, 24 h, PK04 Diversity Set (AID 1172); conditions: higher = more signal; further: test concentration not given here
[12] = basal S. cerevisiae growth modulation, no modifier, primary screen, OD600, strain BY4716, 24 h, basal condition (AID 1173); conditions: OD600, 24 h, higher = more signal, called active from +8 up or from −8 down
[13] = MM1S myeloma cell viability, profiling panel, resazurin fluorescence, basal, 24 h, PK04 Diversity Set (AID 1174); conditions: higher = more signal, called active from +8 up or from −8 down;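 further: MM1S multiple myeloma cell line; test concentration not given here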
[14] = biological target: Dihydroorotate dehydrogenase (quinone), mitochondrial (Plasmodium falciparum (isolate 3D7)) (UniProt Q08210); test: PfDHODH enzyme inhibitors, primary screen, biochemical, C-terminal His tag, absorbance 600 nm (AID 1175); conditions: DCIP absorbance 600 nm, higher = more signal, called active from +8 up or from −8 down;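 further: recombinant parasite enzyme with a five histidine tag at its C terminus; test concentration not given here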
[15] = P. aeruginosa biofilm formation inhibitors, primary screen, strain PAO1, LB-PBS medium, absorbance 600 nm (AID 1176); further: test concentration not given here; conditions: P. aeruginosa PAO1 growth/biofilm, A600, 12 h; higher = more signal
[16] = S. cerevisiae RM11-1a growth modifiers, primary screen, strain RM11-1a, OD600, basal, 24 h (AID 1177); conditions: OD600, 24 h, higher = more signal, called active from +8 up or from −8 down;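 further: cultures grown under basal conditions with no added stressor; test concentration not given here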
[17] = E. coli acrAB mutant growth effects, primary screen, E. coli filamentation inducers, strain DRC39, OD650, 24 h (AID 1178); conditions: higher = more signal, called active from +8 up or from −8 down;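 further: growth measured as culture turbidity by optical density at 650 nm; test concentration not given here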
[18] = E. coli acrAB mutant growth effects, primary screen, E. coli filamentation inducers, strain DRC39, OD650, 48 h (AID 1179);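 further: screen aims at cell division blockers that make cells filament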; conditions: E. coli DRC39 delta-acrAB growth, higher = more signal, called active from +8 up or from −8 down
[19] = RPMI8226 myeloma cell viability, profiling panel, resazurin fluorescence, basal, 24 h, PK04 Diversity Set (AID 1180); conditions: higher = more signal;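 further: RPMI8826 multiple myeloma cell line at 5000 cells per well; test concentration not given here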
[20] = biological target: E3 ubiquitin-protein ligase XIAP (Homo sapiens) (UniProt P98170); test: XIAP binders, primary screen, biophysical, small-molecule microarray, fluorescence 635 nm (AID 1181); conditions: small-molecule microarray binding, higher = more signal;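 further: score merges 667 nm emission and signal to noise over triplicate slides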
Chain of E3 ubiquitin-protein ligase XIAP (Homo sapiens) (P98170 whole entry, looked up): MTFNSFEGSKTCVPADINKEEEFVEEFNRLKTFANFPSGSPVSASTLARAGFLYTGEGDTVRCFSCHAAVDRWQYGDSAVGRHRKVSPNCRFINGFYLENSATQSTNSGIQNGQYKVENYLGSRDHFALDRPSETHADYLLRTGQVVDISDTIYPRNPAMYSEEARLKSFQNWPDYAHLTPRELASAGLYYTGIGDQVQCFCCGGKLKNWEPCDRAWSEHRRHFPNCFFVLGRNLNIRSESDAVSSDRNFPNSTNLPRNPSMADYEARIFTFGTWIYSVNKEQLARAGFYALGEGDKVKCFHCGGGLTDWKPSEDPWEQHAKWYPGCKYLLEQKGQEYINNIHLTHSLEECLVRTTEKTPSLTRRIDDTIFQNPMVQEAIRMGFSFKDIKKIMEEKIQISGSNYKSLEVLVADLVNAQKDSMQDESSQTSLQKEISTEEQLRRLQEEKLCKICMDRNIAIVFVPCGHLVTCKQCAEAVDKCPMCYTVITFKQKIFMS

Chain of Dihydroorotate dehydrogenase (quinone), mitochondrial (Plasmodium falciparum (isolate 3D7)) (Q08210 whole entry, looked up): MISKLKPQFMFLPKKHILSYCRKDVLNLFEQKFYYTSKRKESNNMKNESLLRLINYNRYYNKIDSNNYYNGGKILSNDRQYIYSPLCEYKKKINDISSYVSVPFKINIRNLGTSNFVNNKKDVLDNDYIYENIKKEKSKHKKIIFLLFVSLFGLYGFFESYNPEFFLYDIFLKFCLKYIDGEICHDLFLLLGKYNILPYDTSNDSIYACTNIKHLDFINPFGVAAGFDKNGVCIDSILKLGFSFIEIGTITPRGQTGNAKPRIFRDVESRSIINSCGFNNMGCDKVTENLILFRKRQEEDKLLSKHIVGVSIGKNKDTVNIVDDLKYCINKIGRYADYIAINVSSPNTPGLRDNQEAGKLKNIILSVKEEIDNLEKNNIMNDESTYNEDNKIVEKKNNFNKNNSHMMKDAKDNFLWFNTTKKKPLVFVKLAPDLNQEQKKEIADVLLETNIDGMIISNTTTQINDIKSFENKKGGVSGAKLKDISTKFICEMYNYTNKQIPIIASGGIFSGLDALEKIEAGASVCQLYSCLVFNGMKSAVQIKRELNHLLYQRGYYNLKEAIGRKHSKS

| SMILES | z-score [1] | z-score [2] | z-score [3] | z-score [4] | z-score [5] | z-score [6] | z-score [7] | z-score [8] | z-score [9] | z-score [10] | z-score [11] | z-score [12] | z-score [13] | composite z-score [14] | z-score [15] | z-score [16] | z-score [17] | z-score [18] | z-score [19] | composite z-score [20] |
| --- | --- | --- | --- | --- | --- | --- | --- | --- | --- | --- | --- | --- | --- | --- | --- | --- | --- | --- | --- | --- |
| COc1ccccc1CN1C(=O)c2ccccc2[C@](Cc2ccccc2I)(C(=O)NCCN2CCOCC2)[C@@H]1c1ccc(CO)cc1 | 0.0739 | 0.937 | 1.26 | -1.17 | -2.74 | 2.25 | 0.833 (inactive) | -0.673 | -0.454 | -1.83 (inactive) | -2.07 | -0.261 (inactive) | -0.914 (inactive) | -1.1 (inactive) | 0.817 (inactive) | -0.897 (inactive) | 0.533 (inactive) | 0.908 (inactive) | -1.66 | -0.108 |
| O=C1CSC(c2cccc([N+](=O)[O-])c2)N1c1ccccc1 (stereo not given) | -0.295 | -0.23 | 1.71 | 1.31 | -0.566 | 1.04 | 1.05 (inactive) | 0.0369 | -0.779 | -0.292 (inactive) | 0.0598 | 0.483 (inactive) | -0.0906 (inactive) | -0.861 (inactive) | 0.199 (inactive) | 0.468 (inactive) | 0.869 (inactive) | 0.869 (inactive) | 0.407 | -0.0056 |
| COCCOC(=O)N1C(=O)[C@@]2(c3cc(C#CCNC(N)=O)ccc31)[C@H](C(=O)N1CCCCCCC1)[C@H]1C(=O)O[C@H](c3ccccc3)[C@H](c3ccccc3)N1[C@@H]2c1ccc(OCCO)cc1 | 0.626 | 0.636 | 1.46 | 0.246 | 1.01 | -1.47 | -2.15 (inactive) | -0.764 | -1.75 | -0.619 (inactive) | -0.178 | 0.971 (inactive) | -0.237 (inactive) | -0.0134 (inactive) | 2.73 (inactive) | 1.59 (inactive) | -0.0272 (inactive) | 0.531 (inactive) | 0.176 | 0.0471 |
| O=C1c2ccccc2[C@](Cc2ccccc2I)(C(=O)NC2CC2)[C@H](c2ccc(CO)cc2)N1Cc1ccccc1Cl | -0.138 | -0.103 | -0.0887 | -1.39 | -0.715 | 0.833 | -0.469 (inactive) | -0.332 | -0.664 | 0.623 (inactive) | 0.197 | 0.504 (inactive) | -0.405 (inactive) | 0.37 (inactive) | 0.925 (inactive) | 1.9 (inactive) | 0.258 (inactive) | -0.507 (inactive) | -0.506 | 0.0432 |
| CN1C(=O)C2C=CC(C(O)c3ccc(F)cc3)N(N3CCCCC3)C2C1=O (stereo not given) | -1.1 | -1.24 | -0.572 | -1.05 | 0.0924 | -1.43 | -0.487 (inactive) | 0.00989 | -0.118 | -0.707 (inactive) | -1.49 | 1.62 (inactive) | -1.78 (inactive) | -0.555 (inactive) | 1.41 (inactive) | 1.42 (inactive) | -1.02 (inactive) | -0.837 (inactive) | -1.79 | -0.0727 |
| CCC[C@@H]1C[C@@]1(CCC)[C@@H](NC(=O)c1ccco1)c1ccc(Cl)cc1 | -1.03 | -0.741 | -1.06 | -1.6 | -4.31 | -1.62 | -0.00207 (inactive) | -0.736 | -2.07 | -1.91 (inactive) | 1.6 | 0.614 (inactive) | 0.254 (inactive) | -0.152 (inactive) | 0.439 (inactive) | 0.288 (inactive) | -0.195 (inactive) | 0.105 (inactive) | -1.67 | -0.683 |
| CCCC[C@H]1OB(O)C[C@H]2C1=C(COc1ccccc1)Cn1c(=O)n(-c3ccccc3)c(=O)n12 | -0.428 | 0.75 | -0.561 | -0.206 | -1.28 | -2.12 | 0.16 (inactive) | 0.268 | -0.958 | -0.412 (inactive) | -0.0243 | -6.02 (inactive) | -0.0638 (inactive) | -2.51 (inactive) | 0.294 (inactive) | 0.458 (inactive) | 0.232 (inactive) | 0.0306 (inactive) | -0.0851 | -0.327 |
| COc1ccc(C(=O)Nc2ccc(CN3C(=O)[C@@]4(O[C@@H](CC(=O)N5Cc6ccccc6C[C@H]5CO)[C@H]([Si](C)(C)c5ccc(OC)cc5)[C@H]4C)c4ccccc43)cc2)cc1 | -0.0018 | 0.844 | -0.856 | -1.84 | -0.881 | 0.489 | 0.749 (inactive) | -0.957 | -1.05 | 0.143 (inactive) | 0.473 | -0.273 (inactive) | -1.66 (inactive) | -3.48 (inactive) | 0.896 (inactive) | 1.23 (inactive) | 0.704 (inactive) | 0.241 (inactive) | -1.04 | -0.127 |
